Data on 40 molecules can be found in PubChem BioAssay (NCI).

About 83,000 compounds went through this panel and 20% of them were active in at least one assay; those are over-represented in the sample as a whole.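 Growth was measured after 48 h exposure to one concentration of compound in 96-well plates. Values under 10 count as active.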 Active and inactive are the calls of the source.

The subject of the first assay is NCI-H23 lung. The assay is described as follows: NCI-60 one-dose screen, 48 h (100 = growth as untreated, 0 = no growth, -100 = all killed). As to conditions: 10 µM unless noted.
Consider `CC1Cc2c(Cl)ncnc2N(C)c2ccc(F)cc21` (stereo not given), for which the growth is 103% (inactive).
In the case of `N#CC1=C(N)Oc2c(sc3c(Br)cccc23)C1c1ccc(F)cc1` (stereo not given), the growth was 31.1% (inactive).
Still for that read-out and setting: for `COc1ccc(/C(C)=C(/c2ccc(OCCCN(C)C)cc2)c2ccc(OC(=O)Cc3ccccc3)cc2)cc1` the value was 76.4% (inactive); for `O=C1Nc2ccccc2[C@]12CC(c1ccccc1)=NN2`, 64.3% (inactive); for `CN(CCOc1ccc(C#N)cc1)CCOc1ccc(C#N)cc1`, 56.5% (inactive).
For the molecule `Cc1ccc(Sc2nnc(/N=C3\C(=O)Nc4ccccc43)s2)cc1`, the growth was 107% (inactive).
On the same count and under the same terms, for `Cn1cc(-c2nonc2-c2c[nH]c3ccc(Br)cc23)c2cc(Br)ccc21` the value was 39.9% (inactive).
The same measure, in the same setting: the result for `Cc1ccc(NC(=S)NNC(=S)NNc2ccccc2)cc1C` reads 99.9% (inactive); that for `COc1ccc(-c2csc(N(C(=O)N3CCN(c4cc5c(cc4F)c(=O)c(C(=O)O)cn5C4CC4)CC3)c3ccccc3)n2)cc1`, 4.28% (active); that for `O=[N+]([O-])c1ccc(N/N=C(/C(=N/Nc2ccc([N+](=O)[O-])cc2)c2ccccc2)c2ccccc2)cc1`, 82.5% (inactive).
Still for that read-out and setting: for `CCCCCCCCn1ccc2cc(NC(=O)CN3CCN(c4nc(C)cc(Cl)n4)CC3)ccc21` the value was 91.5% (inactive); for `COc1ccc(-c2cc(-c3ccc(Cl)cc3)c(C#N)c(=O)n2CCCCC(=O)Nc2ccccc2N)cc1`, 63.4% (inactive).
Turning to `CCOC(=O)c1c2c(n3ccc(C)cc13)C(=O)c1ccccc1C2=O`, the growth is 85.5% (inactive).
Same read-out and setting: the result for `COc1ccc(-c2nc3c(c(-c4ccccc4)nn3-c3ccccc3)c(-c3ccc(N4CCN(C)CC4)cc3)c2C#N)cc1` reads 98.6% (inactive); that for `Cc1ccc(-n2c(=S)[nH]c3sc4c(c3c2=O)CCC(=O)C4)cc1`, 68.7% (inactive).
The same measure, in the same setting: the result for `COc1cc(-c2cc(-c3ccc(N(C)C)cc3)nc(N3CCC(O)CC3)c2C#N)cc(OC)c1OC` reads 3.6% (active).
Consider `O=Cc1ccc([N+](=O)[O-])s1`, for which the growth is 93.2% (inactive).
Still for that read-out and setting: the result for `CC1=NN(c2nc(SCC(=O)Nc3nc4ccc(C)cc4s3)nc(-c3ccccc3)c2C#N)C(=O)C1` reads 105% (inactive).
Turning to `O=C(CSc1nc(-c2ccccc2)[nH]c1S(=O)(=O)c1ccccc1)NC1CC1`, the growth was 56.6% (inactive).
On the same count and under the same terms, the result for `Nc1ncnc2c1N=C(c1ccc3c(c1)OCO3)CC(c1cccc(Nc3ccnc4cc(Cl)ccc34)c1)N2` (stereo not given) reads 49.8% (inactive); that for `O=C(CN1C(=O)CCC1=O)Nc1ncc(Cc2ccc(F)cc2)s1`, 98.6% (inactive).
Same read-out and setting: for `Cn1cc(-c2csc(-c3ccc(Cl)cc3)n2)c2cccnc21` the value was -49.3% [100 µM] (active); for `CN(Cc1ccc(C(F)(F)F)cc1)CC(O)C(=O)Nc1ccc(Cl)cc1` (stereo not given), -50.9% (active).
Turning to `CCCCCOc1ccc(C(=O)/C(Br)=C/C(=O)O)cc1`, the growth was 91.9% (inactive).
On the same count and under the same terms, the result for `CCN(CC)CCCN1C(=O)c2c(c(C)c3c(oc4cc(O)ccc43)c2C)C1=O` reads 104% (inactive).
The same measure, in the same setting: for `CCOP(=O)(OCC)c1nc(-c2ccccc2)oc1NCc1cccnc1` the value was 102% (inactive).
In the case of `O=C(CCC(=O)N/N=C/c1ccccc1O)N/N=C/c1ccccc1O`, the growth was 61.2% (inactive).
Still for that read-out and setting: for `S=C(Nc1ccc(-c2nc(N3CCOCC3)c3cccn3n2)cc1)Nc1cccnc1` the value was 37.7% (inactive); for `N#Cc1c(N)nnn1Cc1cc(=O)oc2c1ccc1ccccc12`, 93.2% (inactive); for `Fc1ccc2[nH]cc(-c3nonc3-c3c[nH]c4ccc(Br)cc34)c2c1`, 24.4% (inactive).
Same read-out and setting: the result for `O=Nc1c(-c2c(O)[nH]c3ncccc23)[nH]c2ccccc12` reads 69.7% (inactive); that for `Fc1cccc(CNc2c3ccccc3nc3ccccc23)c1F`, 60.6% (inactive).
Same read-out and setting: the result for `CCn1c(=S)sc2c(Nc3ccc(F)cc3)nc(-c3cccnc3)nc21` reads 66.2% (inactive); that for `CC(C)(C)n1cc(-c2ccnc(NCCNS(=O)(=O)c3cccc(F)c3)c2)c(-c2ccccc2)n1`, 79.1% (inactive).
Take `Cc1cc2c(O)c(-c3cc(Cl)ccc3Cl)c3sc(=O)oc3c2cc1C`: the growth is 44.2% (inactive).
Still for that read-out and setting: the result for `Fc1ccc(-c2nn(-c3ccccc3)cc2-c2nc3ccccc3o2)cc1` reads 65.8% (inactive); that for `OB(O)c1cccc(-c2nc3ccc4[nH]ncc4c3c3c2CCCC3)c1`, 73% (inactive).
The same measure, in the same setting: the result for `O=C(CSc1nc2ccc([N+](=O)[O-])cc2[nH]1)Nc1ccc(F)cc1` reads 40.4% (inactive); that for `CNC(=O)c1c(NC(=O)c2ccc(C(F)(F)F)cc2)sc2c1CCC(=O)C2`, -5.25% (active).
The same measure, in the same setting: for `N#Cc1cccc(NC(=O)c2oc3ccccc3c2-c2cnn(-c3ccccc3)c2)c1` the value was 83.7% [50 µM] (inactive).

Another assay relates to NCI-H226 lung. Described as above. As to conditions: 10 µM unless noted.
For the molecule `CC1Cc2c(Cl)ncnc2N(C)c2ccc(F)cc21` (stereo not given), the growth is 94.5% (inactive).
Turning to `N#CC1=C(N)Oc2c(sc3c(Br)cccc23)C1c1ccc(F)cc1` (stereo not given), the growth was 36.6% (inactive).
On the same count and under the same terms, for `COc1ccc(/C(C)=C(/c2ccc(OCCCN(C)C)cc2)c2ccc(OC(=O)Cc3ccccc3)cc2)cc1` the value was 91.5% (inactive).
Consider `O=C1Nc2ccccc2[C@]12CC(c1ccccc1)=NN2`, for which the growth was 77.7% (inactive).
With `CN(CCOc1ccc(C#N)cc1)CCOc1ccc(C#N)cc1`, the growth is 62% (inactive).
With `Cc1ccc(Sc2nnc(/N=C3\C(=O)Nc4ccccc43)s2)cc1`, the growth is 106% (inactive).
With `Cn1cc(-c2nonc2-c2c[nH]c3ccc(Br)cc23)c2cc(Br)ccc21`, the growth was 44.8% (inactive).
Same read-out and setting: for `Cc1ccc(NC(=S)NNC(=S)NNc2ccccc2)cc1C` the value was 99.7% (inactive).
As to `COc1ccc(-c2csc(N(C(=O)N3CCN(c4cc5c(cc4F)c(=O)c(C(=O)O)cn5C4CC4)CC3)c3ccccc3)n2)cc1`, the growth is 28.5% (inactive).
Same read-out and setting: the result for `O=[N+]([O-])c1ccc(N/N=C(/C(=N/Nc2ccc([N+](=O)[O-])cc2)c2ccccc2)c2ccccc2)cc1` reads 97.5% (inactive); that for `CCCCCCCCn1ccc2cc(NC(=O)CN3CCN(c4nc(C)cc(Cl)n4)CC3)ccc21`, 88.9% (inactive).
Same read-out and setting: for `COc1ccc(-c2cc(-c3ccc(Cl)cc3)c(C#N)c(=O)n2CCCCC(=O)Nc2ccccc2N)cc1` the value was 55.3% (inactive); for `CCOC(=O)c1c2c(n3ccc(C)cc13)C(=O)c1ccccc1C2=O`, 98.1% (inactive).
On the same count and under the same terms, the result for `COc1ccc(-c2nc3c(c(-c4ccccc4)nn3-c3ccccc3)c(-c3ccc(N4CCN(C)CC4)cc3)c2C#N)cc1` reads 94.2% (inactive).
In the case of `Cc1ccc(-n2c(=S)[nH]c3sc4c(c3c2=O)CCC(=O)C4)cc1`, the growth was 83.4% (inactive).
On the same count and under the same terms, for `COc1cc(-c2cc(-c3ccc(N(C)C)cc3)nc(N3CCC(O)CC3)c2C#N)cc(OC)c1OC` the value was -6.93% (active); for `O=Cc1ccc([N+](=O)[O-])s1`, 105% (inactive); for `CC1=NN(c2nc(SCC(=O)Nc3nc4ccc(C)cc4s3)nc(-c3ccccc3)c2C#N)C(=O)C1`, 89.4% (inactive).
The same measure, in the same setting: for `O=C(CSc1nc(-c2ccccc2)[nH]c1S(=O)(=O)c1ccccc1)NC1CC1` the value was 85.8% (inactive).
Same read-out and setting: for `Nc1ncnc2c1N=C(c1ccc3c(c1)OCO3)CC(c1cccc(Nc3ccnc4cc(Cl)ccc34)c1)N2` (stereo not given) the value was 69.8% (inactive).
In the case of `O=C(CN1C(=O)CCC1=O)Nc1ncc(Cc2ccc(F)cc2)s1`, the growth is 95.9% (inactive).
On the same count and under the same terms, the result for `Cn1cc(-c2csc(-c3ccc(Cl)cc3)n2)c2cccnc21` reads -14.3% [100 µM] (active); that for `CN(Cc1ccc(C(F)(F)F)cc1)CC(O)C(=O)Nc1ccc(Cl)cc1` (stereo not given), 51.8% (inactive).
With `CCCCCOc1ccc(C(=O)/C(Br)=C/C(=O)O)cc1`, the growth is 106% (inactive).
The same measure, in the same setting: the result for `CCN(CC)CCCN1C(=O)c2c(c(C)c3c(oc4cc(O)ccc43)c2C)C1=O` reads 35.4% (inactive); that for `CCOP(=O)(OCC)c1nc(-c2ccccc2)oc1NCc1cccnc1`, 104% (inactive).
Same read-out and setting: for `O=C(CCC(=O)N/N=C/c1ccccc1O)N/N=C/c1ccccc1O` the value was 61.8% (inactive); for `S=C(Nc1ccc(-c2nc(N3CCOCC3)c3cccn3n2)cc1)Nc1cccnc1`, 38.2% (inactive); for `N#Cc1c(N)nnn1Cc1cc(=O)oc2c1ccc1ccccc12`, 83.9% (inactive).
Consider `Fc1ccc2[nH]cc(-c3nonc3-c3c[nH]c4ccc(Br)cc34)c2c1`, for which the growth is 53.6% (inactive).
Still for that read-out and setting: the result for `O=Nc1c(-c2c(O)[nH]c3ncccc23)[nH]c2ccccc12` reads 78.6% (inactive); that for `Fc1cccc(CNc2c3ccccc3nc3ccccc23)c1F`, 72.9% (inactive); that for `CCn1c(=S)sc2c(Nc3ccc(F)cc3)nc(-c3cccnc3)nc21`, 75.2% (inactive).
The same measure, in the same setting: the result for `CC(C)(C)n1cc(-c2ccnc(NCCNS(=O)(=O)c3cccc(F)c3)c2)c(-c2ccccc2)n1` reads 90.1% (inactive); that for `Cc1cc2c(O)c(-c3cc(Cl)ccc3Cl)c3sc(=O)oc3c2cc1C`, 58% (inactive); that for `Fc1ccc(-c2nn(-c3ccccc3)cc2-c2nc3ccccc3o2)cc1`, 84.4% (inactive).
The same measure, in the same setting: the result for `OB(O)c1cccc(-c2nc3ccc4[nH]ncc4c3c3c2CCCC3)c1` reads 81.6% (inactive); that for `O=C(CSc1nc2ccc([N+](=O)[O-])cc2[nH]1)Nc1ccc(F)cc1`, 48.9% (inactive); that for `CNC(=O)c1c(NC(=O)c2ccc(C(F)(F)F)cc2)sc2c1CCC(=O)C2`, 9.17% (active).
With `N#Cc1cccc(NC(=O)c2oc3ccccc3c2-c2cnn(-c3ccccc3)c2)c1`, the growth was 72.5% [50 µM] (inactive).
